Our source for the Potency values is PubChem BioAssay (NCATS).

Results filed as inconclusive are left out. Entries that show only a call come without a potency. The source made the active and inactive calls. Calls come from the whole dose curve; as a rule, active = well fitted cell-killing curve with a large enough effect; inconclusive = small, poorly fitted or top-dose-only effect, or effect the other way; inactive = no such curve, though single readings can be large or run the other way.
Potency is the fitted concentration of half-maximal effect.

This assay can be described thus: qHTS assay to identify small molecule inhibitors of chordoma cells - UCH-1 (AID 1259355). Note: nearly all actives have a fitted effect of over 55% in size. Conditions: UCH-1 chordoma viability, CellTiter-Glo, 48 h, combination, with auranofin plus four topoisomerase inhibitors; series mostly up to 46.1 µM. The source says:
NIH Chemical Genomics Center [NCGC]
Chordoma is a rare and slow growing tumor that can occur anywhere along the spine, from the base of the skull to the tailbone. Current treatment options for chordoma is surgery and radiation therapy for those who are not candidates for surgery. But chordomas tend to return in the same location or surrounding areas of the original tumor after surgery and/or radiation. Chemotherapy can slow down the progression of the tumor. As chordoma is slow growing, the general cytotoxic agents that kill fast growing cells are ineffective, and some patients have been reported to respond to molecularly targeted drugs.
NCATS Pharmaceutical Collection (NPC) containing approximately 3000 clinically approved and investigational drugs were used to screen at 15 concentrations in a chordoma cell lines, UCH-1, to identify small molecule compounds that can inhibit chordoma cell growth.
NCGC Assay Protocol Summary:
Human chordoma cell line UCH-1 was dispensed at 800 per well in 4uL of culture medium into white solid bottom 1536-well plates (Corning Life Sciences, Corning, NY) using a Multidrop Combi (Thermo Scientific, Waltham, MA) dispenser. The assay plates were incubated at 37 C and 5% CO2 for an overnight, and then 23nL of compounds dissolved in DMSO and positive control were transferred using a Pintool station (Wako, San Diego, CA). Compound treatment was followed by the addition of 1uL of the combination compounds (1uM Auranofin, 500nM each of Camptothecin, Doxorubicin, Rubitecan, and Topotecan) and assay medium to each well of the assay plates using Flying Reagent Dispenser (FRD, Aurora Discovery, San Diego, CA). The assay plates were incubated at 37 C and 5% CO2 for 48hr. Then 5uL of CellTiter-Glo reagent (Promega Corporation, Madison, WI) was added to each well of the assay plates using FRD. After 30min incubation at room temperature, the luminescence signal was quantified using a ViewLux plate reader (PerkinElmer, Shelton, CT).
(qHTS replaces the single test concentration by a dilution series.)
Consider `NCCNc1cccc2ccccc12`, for which the Potency result is “inactive”. For `COc1cc(C(=O)NCc2ccc(OCCN(C)C)cc2)cc(OC)c1OC`, the Potency entry was “inactive”. Turning to `CN1CCN(CCC(=O)N2c3ccccc3Sc3ccc(C(F)(F)F)cc32)CC1`, the Potency entry is “inactive”. For `CC(C)CCCC(C)N` (stereo not given), the Potency entry is “inactive”. Next, `CCCCCCCCCCCCOCCOCCOCCOCCOCCOCCOCCOCCOCCO`: “inactive”; `CC[C@]12CCCN3CCc4c(n(c5ccccc45)C(=O)C1)[C@@H]32`: “inactive”; `CC(C)Nc1cccnc1N1CCN(C(=O)c2cc3cc(NS(C)(=O)=O)ccc3[nH]2)CC1`: “inactive”. For `N/C(=N\N=C\c1ccc(Cl)cc1)N/N=C/c1ccc(Cl)cc1`, the Potency result is “inactive”. On to `Cc1ccccc1OCC(O)CO` (stereo not given), for which the Potency result was “inactive”. Under `CCN(CC)CCNC(=O)COc1ccc(OC)cc1` stands “inactive”. As for `CCCCCCCCCCCCSCCOCCO`, the Potency entry was “inactive”. `CCCCNC(=O)NS(=O)(=O)c1ccc(N)cc1`: the Potency result was “inactive”.

Turning to `O=S(=O)(O)c1ccc(O)cc1`, the Potency entry was “inactive”.

Turning to `CC1(C)OC[C@@H]2O[C@@]3(C(=O)O)OC(C)(C)O[C@H]3[C@@H]2O1`, the Potency entry is “inactive”. As to `CC(=O)N[C@@H](CCC(=O)O)C(=O)O`, the Potency result was “inactive”. For the molecule `CN1CCN(C2=Nc3cc(F)ccc3Cc3ccccc32)CC1`, the Potency entry was “inactive”. As for `Nc1ccc(C(=O)NCC(=O)O)cc1`, the Potency entry was “inactive”. For the molecule `CCc1nn(CCCN2CCN(c3cccc(Cl)c3)CC2)c(=O)n1CCOc1ccccc1`, the Potency result was “inactive”. Next, `C=C[C@H]1CN2CC[C@H]1C[C@H]2[C@H](O)c1ccnc2ccc(OC)cc12`: “inactive”. Next, `Cc1c(-c2ccccc2)oc2c(C(=O)OCCN3CCCCC3)cccc2c1=O`: “inactive”.

As for `O[C@@H](c1cc(C(F)(F)F)nc2c(C(F)(F)F)cccc12)[C@H]1CCCCN1`, the Potency was 35.5 µM (active).

As to `COc1ccc(C(=O)c2ccccc2)c(O)c1`, the Potency entry was “inactive”. For `COc1cc([C@H]2Oc3cc([C@H]4Oc5cc(O)cc(O)c5C(=O)[C@@H]4O)ccc3O[C@@H]2CO)ccc1O`, the Potency entry is “inactive”.

As for `COP(=O)(OC)OC(c1ccc(Cl)cc1)P(=O)(OC)OC` (stereo not given), the Potency result was “inactive”. For the molecule `O=C(O)Cc1csc(-c2ccc(Cl)cc2)n1`, the Potency entry is “inactive”.

As for `O=C1OC2(c3ccccc31)c1cc(Br)c(O)c(Br)c1Oc1c2cc(Br)c(O)c1Br`, the Potency result was “inactive”. Next, `Cc1cn([C@H]2C[C@H](F)[C@@H](CO)O2)c(=O)[nH]c1=O`: “inactive”. In the case of `O=C(CN1CCN(Cc2ccc3c(c2)OCO3)CC1)N1c2ccccc2Sc2ccccc21`, the Potency entry was “inactive”.

Consider `C=C1c2cccc(O)c2C(O)=C2C(=O)[C@]3(O)C(O)=C(C(N)=O)C(=O)[C@@H](N(C)C)[C@@H]3[C@@H](O)[C@H]12`, for which the Potency entry was “inactive”. Consider `CN(C)CCOC(c1ccc(Cl)cc1)c1ccccn1` (stereo not given), for which the Potency result was “inactive”. As for `O=C(O)CCNC(=O)c1ccccc1`, the Potency result is “inactive”. `CC(=O)O[C@H]1C[C@@H]2CC[C@@H]3[C@H](CC[C@@]4(C)[C@H]3C[C@H]([N+]3(C)CCCCC3)[C@@H]4OC(C)=O)[C@@]2(C)C[C@@H]1N1CCCCC1`: the Potency entry is “inactive”. Next, `CN(C)C(=O)Nc1ccc(Cl)c(Cl)c1`: “inactive”; `O=C(O)c1ccc(S(=O)(=O)N(Cl)Cl)cc1`: “inactive”.

With `CCCCCCCC/C=C\CCCCCCCCN`, the Potency entry was “inactive”. Take `CCOC(=O)[C@@](C)(N)Cc1ccc(O)c(O)c1`: the Potency result was “inactive”. As to `CCOC(=O)C(C#N)=C(c1ccccc1)c1ccccc1`, the Potency entry was “inactive”. As to `CN(CCCN1c2ccccc2CCc2ccccc21)CC(=O)c1ccc(Cl)cc1`, the Potency entry was “inactive”.

With `Nc1nc(Cl)nc2c1ncn2[C@@H]1O[C@H](CO)[C@@H](O)[C@@H]1F`, the Potency entry is “inactive”.

For `CC(=O)Nc1ccc(CC(=O)O)cc1`, the Potency result is “inactive”.
